From PubChem BioAssay
Sampled rows, rich in hits. Any-hit rate of the full collection: about 18%.
Gal4-VP16 FLuc: Gal4-VP16 reporter inhibition counter-screen | Potency, µM (highest dose often 53.6 µM), for the others: at the top dose activity, negative = inhibition, actives largely listed as inhibitors | Drosophila S2 Gal4-VP16 UAS-luciferase, luminescence, 20 h | actives 3.5% (n = 310,000) | AID 2546;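 further: Gal4-VP16 expression switched on by copper sulfate through the metallothionein promoter; potency means the concentration at half of the fitted maximal effect; nearly all actives have a fitted effect of over 50% in size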
LDHA block: LDHA (human) enzyme inhibition | actives 0.15% (n = 480,000) | P00338 | AID 1347041 | activity change, % (values are at about 110 or 230 µM) | purified LDHA, NADH/diaphorase-resazurin fluorescence; hits give low values; in the data active means activity change below about -30%; inconclusive means mostly about -25% to -30%;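 further: plate controls were DMSO wells for no effect and wells without enzyme for full effect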
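Human LDH5 (2 nM) was incubated with 0.06 mM NADH and 0.2 mM pyruvate for 5 min at room temperature in Tris pH 7.4. Remaining NADH was coupled through diaphorase/resazurin, and resorufin fluorescence was read at 0 and 20 min.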
DT40 TDP1 CPT: DT40-hTDP1 cell growth loss with CPT; chicken DT40 Tdp1-/-;hTDP1 cells + 20 nM CPT, ATP luminescence, 48 h; Potency, µM (highest dose often 46.2 µM), without a hit: at the top dose activity change, negative = growth inhibition, most hits filed as inhibitors; actives 12% (n = 420,000); further: potency means the concentration at half of the fitted maximal effect; nearly all actives have a fitted effect of over 55% in size
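Chicken DT40 Tdp1-/- cells stably complemented with human TDP1 were seeded at 400 cells/well in medium containing 20 nM camptothecin, exposed to pin-transferred compounds, and grown at 37 °C for at least 48 hr. Viability was read as ATP luminescence.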
TDP1 cell noCPT: qHTS for Inhibitors of human tyrosyl-DNA phosphodiesterase 1 (TDP1): qHTS in cells in absence of CPT. DT40 Tdp1-/- hTDP1 cells, no CPT, ATP luminescence, 48 h. Potency, µM (highest dose often 46.2 µM), inactives show top-dose activity change, negative = growth inhibition, most hits filed as inhibitors. actives 15% (n = 420,000). AID 686978, 2013; further: potency means the concentration at half of the fitted maximal effect; nearly all actives have a fitted effect of over 55% in size
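Chicken DT40 Tdp1-/- cells complemented with human TDP1, screened without camptothecin (DMSO vehicle only), 400 cells/well. Compounds pin-transferred, cells incubated at 37 °C for at least 48 hr. Growth read as ATP-dependent luminescence (CellTiter-Glo, 30 min at RT).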
RORg inh: ROR gamma (mouse) transcription inhibition; Potency, µM (titrated, usually from 53.6 µM), without a hit: top-dose activity change, negative = inhibition, most hits filed as inhibitors; Drosophila S2 Gal4-RORgamma UAS-luciferase reporter, 20 h; AID 2551; P51450; actives 5.4% (n = 310,000); further: potency means the concentration at half of the fitted maximal effect; nearly all actives have a fitted effect of over 60% in size
Target sequence (P51450 whole entry, looked up, the tested form may be a part): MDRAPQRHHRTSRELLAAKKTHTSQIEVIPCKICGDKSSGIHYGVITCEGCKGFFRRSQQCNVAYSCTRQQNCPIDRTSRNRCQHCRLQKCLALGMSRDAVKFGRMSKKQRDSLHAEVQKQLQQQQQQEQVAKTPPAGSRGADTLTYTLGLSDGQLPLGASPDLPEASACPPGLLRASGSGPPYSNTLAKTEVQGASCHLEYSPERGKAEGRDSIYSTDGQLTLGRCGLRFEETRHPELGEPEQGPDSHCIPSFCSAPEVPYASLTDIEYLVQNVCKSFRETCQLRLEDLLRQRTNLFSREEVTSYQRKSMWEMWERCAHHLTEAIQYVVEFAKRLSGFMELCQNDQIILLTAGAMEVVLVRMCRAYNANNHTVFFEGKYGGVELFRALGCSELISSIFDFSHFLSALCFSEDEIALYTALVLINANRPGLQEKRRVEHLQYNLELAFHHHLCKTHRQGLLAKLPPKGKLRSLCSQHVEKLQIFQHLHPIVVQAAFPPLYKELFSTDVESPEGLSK
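ROR gamma transcriptional activity was tracked as Gal4-UAS luciferase output in stably transfected Drosophila Schneider cells, with compound added 1 hr before 700 uM copper sulfate induction and a 20 hr ambient-temperature incubation.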
IL-1B inflam inh: inhibitors of inflammasome signaling (IL-1 beta secretion) | THP-1 LPS/ATP IL-1B secretion, AlphaLISA, 16 h; hits give low values | activity change, % at 57.5 µM | actives 4.7% (n = 360,000) | AID 743279; in the data active means activity change below about -50%; inconclusive means mostly about -30% to -49%
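Secreted IL-1B measured by AlphaLISA bead assay after 16 h compound exposure of THP-1 cells; compounds (final up to 57.5 uM) added 1 h before LPS (250 ng/mL) and ATP (1.25 mM) stimulation; lower signal means less secretion.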
* = called active by the depositor; ? = inconclusive; · = not tested or not shown. Unless noted, the call rests on the fitted dose curve; in most records, active means well fitted curve in the direction sought with a large enough effect; inconclusive means small, poorly fitted or top-dose-only effect, or another doubt; inactive means no such curve, though single readings can be large; an effect the other way counts as inactive or inconclusive. Unless noted, on the % scale 0 is the no-effect control and ±100 the full control effect.

SMILES | Gal4-VP16 FLuc | LDHA block | DT40 TDP1 CPT | TDP1 cell noCPT | RORg inh | IL-1B inflam inh
O=C(CCc1nc2ccccc2c(=O)[nH]1)Nc1ccc(F)c([N+](=O)[O-])c1 | 15% | 6 | ? | ? | 24% | 7
Cc1cc(C)c2nc(-c3ccccn3)cc(C(=O)n3cccn3)c2c1 | -6% | -1 | ? | 18µM* | 7% | 0
CCCn1c(C(C)Nc2nc(-c3ccc(Cl)c([N+](=O)[O-])c3)cs2)nc2ccccc21 (configuration not stated) | ? | 0 | 23µM* | ? | 13µM* | -16
Cc1cccnc1NC(=O)c1cc(-c2cccnc2)nc2ccccc12 | · | -9 | · | · | · | ·
O=C(COc1cccc2cccnc12)Nc1ccccc1 | -9% | -3 | 8% | -6% | ? | -22
CCN(CC)CCCN(Cc1cc2cc3c(cc2[nH]c1=O)OCO3)C(=S)Nc1ccccc1OC | -5% | -7 | 18µM* | -15% | 1% | -29
COc1cccc(C2CNC3(CCCC(C)C3)c3[nH]c4ccccc4c32)c1OC (configuration not stated) | 7% | 0 | ? | 23µM* | -21% | ?
C[C@@]12CCC3c4ccc(O)cc4CCC3C1CCC2O (some centres not stated) | -5% | · | ? | ? | ? | ·
COCCNC(=O)/C(C#N)=C/c1cc(C)n(C2CCCCC2)c1C | ? | -6 | ? | 16µM* | -1% | -15
CCc1cc2c3c([nH]c2cc1S(=O)(=O)N1CCC2(CC1)OCCO2)CCCC3=O | -10% | 1 | 23µM* | 16µM* | 24% | -16
CCOc1ccc2nc(N3CCCC(C(=O)NCc4ccc(C)cc4)C3)sc2c1 (configuration not stated) | · | -6 | ? | ? | · | ·
Cc1ccc(C)c(N2CCN(C(=O)c3ccc4c(=O)n(CCc5ccccc5)c(=O)[nH]c4c3)CC2)c1 | · | -17 | 21µM* | 16µM* | · | ·
O=C(N/N=C/c1cn(-c2cccs2)nc1-c1ccccc1)c1ccccc1O | ? | 3 | 13µM* | 8.2µM* | 0.028µM* | 77
COC(=O)c1cnc(Oc2c(Cl)cc(N)cc2Cl)cc1C(F)(F)F | 5% | 2 | ? | 15µM* | -25% | ·
Cc1cc(C(=O)COC(=O)C2=NNC(=O)CC2)c(C)n1-c1ccc(OC(F)F)cc1 | 11% | -1 | ? | ? | -15% | -3
COc1cc2c(cc1OC)C(C)N(C(=O)CCNC(=O)c1ccccc1)CC2 (configuration not stated) | 1% | -5 | -1% | 28% | -16% | -11
CC1=CC(C)(C)N(S(=O)(=O)c2ccc(C)cc2)c2cc(C)ccc21 | ? | -4 | 5.8µM* | 5.2µM* | ? | 36
CCNC(=O)CN(CC)C(=O)c1cc2ccccc2oc1=O | · | 9 | · | · | · | ·
Cc1ccc2c(c1)COc1c3ccc(C(=O)N[C@@H](C)CO)cc3nn1-2 | ? | 0 | ? | ? | -43% | -21
CCc1ccccc1NC(=O)c1cccc(NC(=O)/C=C/c2ccco2)c1 | 9% | -2 | 18µM* | 21µM* | 44% | -15
O=C(/C(=C/c1ccc(Cl)cc1)c1nc2ccccc2[nH]1)c1cccs1 | ? | -11 | 2.9µM* | 4.1µM* | 3.2µM* | -112*
Cc1cc(O)c(C(C)(C)C)cc1Sc1cc(C(C)(C)C)c(O)cc1C | ? | 7 | · | · | 10µM* | ·
N#Cc1ccc(N)c(C(F)(F)F)c1 | · | 4 | · | · | · | ·
Cc1cnc(C(=O)OCc2cccc(C(F)(F)F)c2)cn1 | · | -2 | · | · | · | ·
CC1(Cc2ccc(Cl)c(Cl)c2)C(=O)Nc2c(Cl)ccc(Cl)c21 (configuration not stated) | · | -2 | ? | ? | · | 27
SMILES | Gal4-VP16 FLuc | LDHA block | DT40 TDP1 CPT | TDP1 cell noCPT | RORg inh | IL-1B inflam inh
Nc1nc(-c2ccccc2)cn1/N=C/c1ccccc1 | -13% | -8 | ? | 23µM* | ? | ?
COc1ccc(CNC(=O)C[C@H]2C(=O)N(C3CCCCC3)C[C@@H]2Cc2ccccc2)cc1 | 10% | -4 | ? | -25% | -27% | 10
CN(Cc1ccc(Cl)c(Cl)c1)C(=O)Cn1nnn(-c2cccs2)c1=O | · | 1 | · | · | · | ·
O=C(N/N=C\c1ccc([N+](=O)[O-])o1)c1cncc(Br)c1 | ? | 7 | 4.6µM* | 6.5µM* | ? | -79*
COc1ccc2cc(C(=O)NC3CCS(=O)(=O)C3)[nH]c2c1 (configuration not stated) | · | 3 | · | · | · | ·
O=C(Nc1ccc2c(c1)OCCO2)C(c1ccccc1)n1c(=O)c(-c2ccco2)nc2ccccc21 (configuration not stated) | · | 3 | 4.1µM* | ? | · | -4
CC(=O)N1c2ccc(S(=O)(=O)N3CCC(C(=O)N4CCC(C)CC4)CC3)cc2CC1C (configuration not stated) | -1% | 1 | ? | ? | 16% | ?
Cc1ccc(Nc2nc(N)nc(CN3CCN(C)CC3)n2)cc1 | -6% | 0 | 3% | -1% | 21% | -17
CCc1ccc(CNC(=O)c2ncoc2-c2cccc(OC)c2)cc1 | · | -4 | · | · | · | ·
CCCCCC(=O)NC(=S)Nc1ccccc1C(=O)OC | ? | -2 | -15% | -18% | 14µM* | 45
NC(=O)c1nsc(C(=O)N(c2ccc(F)cc2)C(C(=O)NCC2CCCO2)c2c[nH]c3ccccc23)c1N (configuration not stated) | 16µM* | 3 | ? | ? | -113% | -60*
CC1CCN(C(C)C(=O)Nc2ccc(Cl)cc2C(F)(F)F)CC1 (configuration not stated) | · | -3 | · | · | · | ·
Cn1c(CSCc2ccc(Cl)cc2)n[nH]c1=S | 13µM* | -3 | 26% | -10% | 2.8µM* | -29
Cc1ccc(OCCn2cc(/C(N)=N/O)c3ccccc32)cc1C | -29% | -1 | -22% | ? | -39% | 0
Cc1cc(C)cc(NC(=O)c2ccc([N+](=O)[O-])o2)c1 | ? | 7 | 7.3µM* | 6.5µM* | ? | -96*
CC(C)Nc1nc2ccccc2c(=O)[nH]1 | -14% | 1 | 16µM* | ? | -23% | 24
CCOc1ccc2ncc(S(=O)(=O)c3ccccc3)c(N3CCC4(CC3)OCCO4)c2c1 | -17% | · | · | · | 19% | ·
CCSc1nc2c([nH]c3ccccc32)c(=O)n1C | -7% | -2 | -4% | -22% | 2% | 41
COC(=O)c1ccc(COC(=O)C2COc3ccccc3O2)o1 (configuration not stated) | · | 7 | · | · | · | ·
Cc1cc(C)cc(NC(=O)C2CCN(C(=O)c3cnn(-c4ccccc4)c3-n3cccc3)CC2)c1 | · | 4 | 18µM* | 15µM* | · | ·
O=C(/C=C\c1ccco1)Oc1cccc2cccnc12 | 4.5µM* | 11 | 0.58µM* | 0.65µM* | 1.4µM* | -165*
